According to the supplement of paper PMC10849652:
Of roughly 8,800 targets only a part is listed; those with a hit were picked by preference. About 0.5% of all pairs of compound and target were hits.

Experiments:
Test in all cases: log2 fold change, soluble protein after heating vs DMSO (PISA); higher = thermal stabilisation; K562 lysate, 10 uM; active = over 0.2 and 3.5 SD of the protein, either way, in both replicates (recomputed)
[1] = compound: Cc1cn(-c2cc(NC(=O)c3ccc(C)c(Nc4nccc(-c5cccnc5)n4)c3)cc(C(F)(F)F)c2)cn1 [nilotinib]
Summary of the method: (§1)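 Pellets of K562 cells were dounce-homogenised in PBS pH 7.4 with 1 mM MgCl2, and the crude extract was held at 1 mg/mL protein for a 30 min treatment with 10 μM compound. Aliquots were heated for 3 min over 48°C-58°C and pooled before NP-40 was added to 0.5% at 4°C. The supernatant from 21,000xg for 90 min was quantified by TMTpro 16plex LC-MS/MS with channel sums equalised. Values are reported from duplicates as log-two fold change in thermal stability relative to solvent controls.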

[2] = compound: Cc1nc(Nc2n[nH]c3c2CN(C(=O)N[C@H](CN(C)C)c2ccccc2)C3(C)C)c2sccc2n1
Summary of the method: as §1

[3] = compound: Cc1nc(Nc2ncc(C(=O)Nc3c(C)cccc3Cl)s2)cc(N2CCN(CCO)CC2)n1 [dasatinib]
Summary of the method: as §1

[4] = compound: Cc1ncc(-c2ccnc(Nc3ccc(S(C)(=O)=O)cc3)n2)n1C(C)C
Summary of the method: as §1

[5] = compound: Cn1cc(-c2ccc3c(c2)CCN3C(=O)Cc2cccc(C(F)(F)F)c2)c2c(N)ncnc21
Summary of the method: as §1

[6] = compound: Cn1cc(CNCC2CCN(c3ncc(C(=O)NO)cn3)CC2)c2ccccc21 [quisinostat]
Summary of the method: as §1

[7] = compound: Cn1cncc1[C@@](N)(c1ccc(Cl)cc1)c1ccc2c(c1)c(-c1cccc(Cl)c1)cc(=O)n2C [tipifarnib]
Summary of the method: as §1

[8] = compound: NC(=O)Nc1cc(-c2cccc(F)c2)sc1C(=O)N[C@H]1CCCNC1
Summary of the method: as §1

[9] = compound: NC(=O)c1cnc(N[C@@H]2CCCC[C@@H]2N)nc1Nc1cccc(-n2nccn2)c1
Summary of the method: as §1

[10] = compound: NC1(c2ccc(-c3nc4ccn5c(=O)[nH]nc5c4cc3-c3ccccc3)cc2)CCC1
Summary of the method: as §1

Measured: log2 fold change

NADK2 (UniProt Q4G0N4)
inactive: [1] 0.022 | [2] 0.002 | [3] -0.016 | [4] -0.008 | [5] -0.022 | [6] 0.017 | [7] 0.008 | [8] -0.032 | [9] 0.029 | [10] 0.03

MT-CYB (UniProt P00156)
inactive: [1] 0.063 | [2] -0.081 | [3] 0.16 | [4] 0.011 | [5] 0 | [6] -0.131 | [7] -0.184 | [8] -0.003 | [9] -0.037 | [10] -0.06

MTA3 (UniProt Q9BTC8)
Sequence of UniProt Q9BTC8 (Q9BTC8 whole entry, looked up): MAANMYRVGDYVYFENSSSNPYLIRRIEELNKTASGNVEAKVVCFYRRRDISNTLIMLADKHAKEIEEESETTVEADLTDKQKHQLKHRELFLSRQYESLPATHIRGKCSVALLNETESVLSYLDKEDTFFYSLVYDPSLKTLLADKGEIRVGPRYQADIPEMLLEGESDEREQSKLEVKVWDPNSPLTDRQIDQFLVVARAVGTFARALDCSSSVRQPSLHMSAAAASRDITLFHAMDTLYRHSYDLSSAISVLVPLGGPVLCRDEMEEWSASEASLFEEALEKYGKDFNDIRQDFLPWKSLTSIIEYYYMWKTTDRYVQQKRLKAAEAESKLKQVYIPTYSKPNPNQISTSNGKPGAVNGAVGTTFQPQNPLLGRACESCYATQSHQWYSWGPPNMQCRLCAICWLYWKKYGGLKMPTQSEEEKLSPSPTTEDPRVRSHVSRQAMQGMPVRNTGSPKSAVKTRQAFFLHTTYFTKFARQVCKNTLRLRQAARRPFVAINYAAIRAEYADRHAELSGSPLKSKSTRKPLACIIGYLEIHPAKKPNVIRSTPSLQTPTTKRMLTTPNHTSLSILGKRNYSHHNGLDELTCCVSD
inactive: [1] 0.034 | [2] -0.059 | [3] -0.005 | [4] -0.019 | [5] -0.017 | [6] -0.061 | [7] 0.009 | [8] 0.03 | [9] 0.005 | [10] -0.047

NAA30 (UniProt Q147X3)
inactive: [1] -0.036 | [2] 0.019 | [3] -0.042 | [4] 0.059 | [5] -0.005 | [6] 0.032 | [7] -0.097 | [8] 0.001 | [9] -0.018 | [10] 0.041

NSUN2 (UniProt Q08J23)
Sequence of UniProt Q08J23 (Q08J23 whole entry, looked up): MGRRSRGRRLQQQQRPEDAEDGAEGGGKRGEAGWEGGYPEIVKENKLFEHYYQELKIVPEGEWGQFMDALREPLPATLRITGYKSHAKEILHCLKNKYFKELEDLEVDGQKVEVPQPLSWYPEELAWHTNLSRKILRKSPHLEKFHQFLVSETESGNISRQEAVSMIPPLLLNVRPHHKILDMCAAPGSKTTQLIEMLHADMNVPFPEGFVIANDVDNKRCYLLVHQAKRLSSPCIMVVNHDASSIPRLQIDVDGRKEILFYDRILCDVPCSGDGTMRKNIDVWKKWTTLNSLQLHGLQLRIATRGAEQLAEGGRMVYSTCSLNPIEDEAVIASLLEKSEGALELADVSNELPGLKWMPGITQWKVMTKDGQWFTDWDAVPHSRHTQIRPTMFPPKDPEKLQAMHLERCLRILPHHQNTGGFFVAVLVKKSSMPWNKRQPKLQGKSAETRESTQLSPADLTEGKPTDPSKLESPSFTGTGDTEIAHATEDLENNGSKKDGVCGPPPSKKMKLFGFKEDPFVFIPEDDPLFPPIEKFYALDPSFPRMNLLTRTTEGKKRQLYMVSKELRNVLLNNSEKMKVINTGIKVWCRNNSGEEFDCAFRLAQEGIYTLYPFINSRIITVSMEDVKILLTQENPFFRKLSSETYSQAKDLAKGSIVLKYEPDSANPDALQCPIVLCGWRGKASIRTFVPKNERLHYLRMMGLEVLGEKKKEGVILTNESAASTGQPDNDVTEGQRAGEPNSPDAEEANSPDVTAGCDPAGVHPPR
inactive: [1] 0.013 | [2] -0.004 | [3] -0.023 | [4] -0.005 | [5] 0.022 | [6] 0.007 | [7] 0.027 | [8] 0.024 | [9] -0.009 | [10] -0.011

N6AMT1 (UniProt Q9Y5N5)
inactive: [1] -0.009 | [2] 0.1 | [3] 0.002 | [4] 0.018 | [5] 0.013 | [6] 0 | [7] 0.06 | [8] -0.013 | [9] -0.027 | [10] 0.037

NUP210 (UniProt Q8TEM1)
Sequence of UniProt Q8TEM1 (Q8TEM1 whole entry, looked up): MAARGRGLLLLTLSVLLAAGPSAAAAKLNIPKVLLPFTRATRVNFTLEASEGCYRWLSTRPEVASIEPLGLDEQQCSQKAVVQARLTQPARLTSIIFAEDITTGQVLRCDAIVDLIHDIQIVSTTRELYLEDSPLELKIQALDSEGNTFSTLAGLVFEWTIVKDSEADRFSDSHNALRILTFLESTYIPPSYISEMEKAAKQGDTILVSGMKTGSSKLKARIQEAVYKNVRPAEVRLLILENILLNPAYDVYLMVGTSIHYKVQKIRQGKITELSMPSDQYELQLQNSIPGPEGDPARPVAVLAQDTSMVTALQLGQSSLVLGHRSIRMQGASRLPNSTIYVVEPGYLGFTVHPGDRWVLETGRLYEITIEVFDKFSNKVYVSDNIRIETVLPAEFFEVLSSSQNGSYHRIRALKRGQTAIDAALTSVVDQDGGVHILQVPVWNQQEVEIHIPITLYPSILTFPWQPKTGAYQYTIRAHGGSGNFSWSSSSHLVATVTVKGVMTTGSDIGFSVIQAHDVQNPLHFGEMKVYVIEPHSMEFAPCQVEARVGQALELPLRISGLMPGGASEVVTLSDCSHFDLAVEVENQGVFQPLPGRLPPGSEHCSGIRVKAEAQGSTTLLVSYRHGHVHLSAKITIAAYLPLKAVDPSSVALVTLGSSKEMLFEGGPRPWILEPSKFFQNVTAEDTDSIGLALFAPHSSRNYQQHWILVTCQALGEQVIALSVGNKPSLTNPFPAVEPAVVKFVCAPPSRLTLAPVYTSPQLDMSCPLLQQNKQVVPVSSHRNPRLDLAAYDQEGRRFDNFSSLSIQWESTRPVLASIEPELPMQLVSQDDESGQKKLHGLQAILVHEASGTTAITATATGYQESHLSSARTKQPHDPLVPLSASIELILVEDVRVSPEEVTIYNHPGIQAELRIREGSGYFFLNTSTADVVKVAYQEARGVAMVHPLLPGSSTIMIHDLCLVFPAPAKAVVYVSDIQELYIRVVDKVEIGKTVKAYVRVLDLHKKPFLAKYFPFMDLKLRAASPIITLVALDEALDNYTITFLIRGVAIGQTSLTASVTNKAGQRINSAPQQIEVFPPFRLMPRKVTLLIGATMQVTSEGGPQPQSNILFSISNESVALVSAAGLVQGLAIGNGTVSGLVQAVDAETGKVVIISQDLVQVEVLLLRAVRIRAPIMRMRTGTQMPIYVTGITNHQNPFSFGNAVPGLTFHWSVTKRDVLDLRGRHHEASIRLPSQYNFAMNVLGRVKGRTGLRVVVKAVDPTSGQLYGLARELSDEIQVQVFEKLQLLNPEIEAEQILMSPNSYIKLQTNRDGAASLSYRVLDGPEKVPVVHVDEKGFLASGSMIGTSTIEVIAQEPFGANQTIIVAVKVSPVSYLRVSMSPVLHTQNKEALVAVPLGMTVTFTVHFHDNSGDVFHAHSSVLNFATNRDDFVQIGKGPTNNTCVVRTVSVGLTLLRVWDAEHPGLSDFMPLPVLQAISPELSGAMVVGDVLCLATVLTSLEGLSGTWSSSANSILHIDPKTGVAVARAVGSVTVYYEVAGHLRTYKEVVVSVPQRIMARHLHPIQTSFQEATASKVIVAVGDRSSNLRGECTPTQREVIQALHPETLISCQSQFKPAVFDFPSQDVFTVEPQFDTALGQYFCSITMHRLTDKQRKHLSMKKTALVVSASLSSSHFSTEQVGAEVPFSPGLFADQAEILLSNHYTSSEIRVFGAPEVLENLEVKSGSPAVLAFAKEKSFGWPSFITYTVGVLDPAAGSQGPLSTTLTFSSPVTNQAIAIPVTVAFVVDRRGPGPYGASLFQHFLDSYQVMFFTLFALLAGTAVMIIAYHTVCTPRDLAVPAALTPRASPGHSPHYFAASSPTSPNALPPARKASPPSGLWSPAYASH
inactive: [1] -0.019 | [2] -0.008 | [3] -0.08 | [4] 0.009 | [5] 0.001 | [6] 0.084 | [7] -0.043 | [8] -0.01 | [9] 0.059 | [10] -0.019

NMRAL1 (UniProt Q9HBL8)
inactive: [1] -0.017 | [2] 0.004 | [3] -0.035 | [4] -0.005 | [5] -0.039 | [6] 0.025 | [7] 0.01 | [8] -0.021 | [9] 0.012 | [10] 0.045

MRPS18A isoform 2 (UniProt Q9NVS2)
inactive: [1] 0.031 | [2] -0.022 | [3] -0.054 | [4] -0.033 | [5] 0.006 | [6] -0.012 | [7] -0.026 | [8] 0.036 | [9] 0.014 | [10] -0.065

MRPS31 (UniProt Q92665)
inactive: [1] -0.005 | [2] -0.002 | [3] -0.034 | [4] 0.034 | [5] 0.002 | [6] -0.046 | [7] 0.015 | [8] 0.022 | [9] -0.026 | [10] -0.014

NACC1 (UniProt Q96RE7)
Sequence of UniProt Q96RE7 (Q96RE7 whole entry, looked up): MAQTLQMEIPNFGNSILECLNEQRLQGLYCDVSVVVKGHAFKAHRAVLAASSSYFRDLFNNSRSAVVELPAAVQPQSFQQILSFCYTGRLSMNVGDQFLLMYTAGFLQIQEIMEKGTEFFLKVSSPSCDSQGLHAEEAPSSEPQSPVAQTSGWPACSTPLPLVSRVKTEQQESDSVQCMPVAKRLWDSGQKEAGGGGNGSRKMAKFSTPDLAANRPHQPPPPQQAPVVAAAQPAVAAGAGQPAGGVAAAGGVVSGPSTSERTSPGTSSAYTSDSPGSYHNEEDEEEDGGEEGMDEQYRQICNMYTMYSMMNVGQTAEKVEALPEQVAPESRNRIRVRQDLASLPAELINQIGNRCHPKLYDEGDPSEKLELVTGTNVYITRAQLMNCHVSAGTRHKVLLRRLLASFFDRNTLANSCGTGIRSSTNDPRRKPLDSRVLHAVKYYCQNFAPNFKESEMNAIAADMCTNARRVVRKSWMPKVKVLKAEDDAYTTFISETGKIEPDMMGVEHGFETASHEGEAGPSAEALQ
inactive: [1] -0.013 | [2] 0.031 | [3] -0.006 | [4] -0.007 | [5] 0.022 | [6] -0.024 | [7] -0.008 | [8] -0.04 | [9] 0.022 | [10] 0.015

MTA2 (UniProt O94776)
Sequence of UniProt O94776 (O94776 whole entry, looked up): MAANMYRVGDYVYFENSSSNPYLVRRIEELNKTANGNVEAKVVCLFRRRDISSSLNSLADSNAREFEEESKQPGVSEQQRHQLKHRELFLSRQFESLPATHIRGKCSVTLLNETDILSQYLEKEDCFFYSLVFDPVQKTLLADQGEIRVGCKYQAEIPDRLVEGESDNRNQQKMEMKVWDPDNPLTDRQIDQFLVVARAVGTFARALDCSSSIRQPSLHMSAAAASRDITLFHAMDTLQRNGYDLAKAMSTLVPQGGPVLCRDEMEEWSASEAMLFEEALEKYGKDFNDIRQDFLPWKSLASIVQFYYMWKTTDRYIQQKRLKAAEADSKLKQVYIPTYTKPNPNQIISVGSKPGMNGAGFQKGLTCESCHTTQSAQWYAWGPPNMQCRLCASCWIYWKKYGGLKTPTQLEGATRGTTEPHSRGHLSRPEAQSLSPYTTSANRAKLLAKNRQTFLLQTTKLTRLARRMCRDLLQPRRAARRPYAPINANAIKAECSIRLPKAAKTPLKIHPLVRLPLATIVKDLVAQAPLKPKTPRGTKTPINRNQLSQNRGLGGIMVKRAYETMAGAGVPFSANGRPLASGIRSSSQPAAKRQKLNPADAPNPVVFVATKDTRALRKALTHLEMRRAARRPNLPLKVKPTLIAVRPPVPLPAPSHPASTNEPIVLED
inactive: [1] 0.001 | [2] 0.017 | [3] -0.019 | [4] -0.011 | [5] 0.046 | [6] -0.062 | [7] -0.007 | [8] 0.03 | [9] -0.002 | [10] 0.001

PAFAH1B3 (UniProt Q15102)
inactive: [1] 0.005 | [2] 0.036 | [3] -0.057 | [4] -0.026 | [5] 0.03 | [6] 0.01 | [7] -0.01 | [8] -0.009 | [9] 0.031 | [10] 0.021

NIT2 (UniProt Q9NQR4)
inactive: [1] -0.011 | [2] 0.001 | [3] -0.03 | [4] -0.021 | [5] -0.027 | [6] 0.004 | [7] 0.019 | [8] 0.021 | [9] -0.016 | [10] -0.023

PAXBP1 (UniProt Q9Y5B6)
inactive: [1] -0.014 | [2] 0.012 | [3] -0.046 | [4] 0.011 | [5] 0.024 | [6] -0.041 | [7] -0.008 | [8] 0.031 | [9] 0.023 | [10] -0.006

MTHFD1, A0A384N5Y3
inactive: [1] 0.005 | [2] -0.018 | [3] -0.081 | [4] -0.008 | [5] 0.032 | [6] -0.044 | [7] -0.02 | [8] 0.039 | [9] 0.008 | [10] -0.017

NFIC (UniProt P08651)
inactive: [1] -0.058 | [2] -0.162 | [3] 0.014 | [4] -0.114 | [5] 0.022 | [6] -0.072 | [7] 0.014 | [8] 0.029 | [9] 0.098 | [10] 0.016

NEK9 (UniProt Q8TD19)
inactive: [1] -0.024 | [2] 0.13 | [3] -0.002 | [4] 0.007 | [5] 0.001 | [6] -0.042 | [7] -0.018 | [8] 0.033 | [9] 0.003 | [10] -0.026

NPLOC4 isoform 2 (UniProt Q8TAT6)
inactive: [1] -0.005 | [2] 0.007 | [3] 0.019 | [4] 0.007 | [5] 0.004 | [6] -0.037 | [7] 0 | [8] -0.006 | [9] 0.018 | [10] -0.023

NCK1 (UniProt P16333)
inactive: [1] -0.071 | [2] 0.015 | [3] -0.005 | [4] -0.037 | [5] -0.015 | [6] -0.053 | [7] 0.018 | [8] 0.029 | [9] 0.001 | [10] 0.008

NONO (UniProt Q15233)
inactive: [1] -0.007 | [2] -0.011 | [3] -0.047 | [4] 0.007 | [5] 0.012 | [6] -0.004 | [7] -0.007 | [8] 0.022 | [9] 0.008 | [10] -0.013

NCOR1 (UniProt O75376)
inactive: [1] 0.006 | [2] 0.012 | [3] -0.031 | [4] -0.019 | [5] 0.008 | [6] -0.064 | [7] -0.046 | [8] 0.021 | [9] 0.029 | [10] 0.003

MRPL58 (UniProt Q14197)
inactive: [1] -0.022 | [2] 0.045 | [3] -0.008 | [4] -0.012 | [5] 0.021 | [6] 0.017 | [7] 0.003 | [8] 0.055 | [9] 0.025 | [10] -0.032

PARG (UniProt Q86W56)
inactive: [1] 0.006 | [2] 0.017 | [3] -0.033 | [4] 0.007 | [5] -0.004 | [6] -0.081 | [7] -0.007 | [8] 0.097 | [9] 0.006 | [10] 0.006

MYO1D (UniProt O94832)
inactive: [1] 0.002 | [2] -0.01 | [3] -0.036 | [4] -0.006 | [5] 0.016 | [6] -0.031 | [7] -0.004 | [8] 0.05 | [9] 0 | [10] -0.042

NUMBL (UniProt Q9Y6R0)
Sequence of UniProt Q9Y6R0 (Q9Y6R0 whole entry, looked up): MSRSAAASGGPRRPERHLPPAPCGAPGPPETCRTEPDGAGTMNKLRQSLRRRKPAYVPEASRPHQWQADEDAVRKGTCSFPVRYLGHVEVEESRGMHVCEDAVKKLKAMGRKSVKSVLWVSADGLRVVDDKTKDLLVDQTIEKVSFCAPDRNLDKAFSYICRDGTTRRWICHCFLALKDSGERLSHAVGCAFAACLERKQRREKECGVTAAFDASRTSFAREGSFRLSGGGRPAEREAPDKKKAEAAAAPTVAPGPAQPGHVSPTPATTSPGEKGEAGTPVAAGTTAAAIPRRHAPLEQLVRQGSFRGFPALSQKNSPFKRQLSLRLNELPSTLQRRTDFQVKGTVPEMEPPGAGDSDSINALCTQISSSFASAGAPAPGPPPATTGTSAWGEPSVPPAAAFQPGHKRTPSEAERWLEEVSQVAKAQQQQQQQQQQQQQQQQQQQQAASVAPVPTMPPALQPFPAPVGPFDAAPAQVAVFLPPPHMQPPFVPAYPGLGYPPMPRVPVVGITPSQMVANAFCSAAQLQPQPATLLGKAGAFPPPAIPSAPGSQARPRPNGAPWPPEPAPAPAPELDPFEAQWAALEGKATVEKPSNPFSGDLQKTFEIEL
active: [8] -0.415
inactive: [1] 0.038 | [2] -0.013 | [3] -0.041 | [4] -0.12 | [5] 0.219 | [6] 0.04 | [7] -0.06 | [9] -0.055 | [10] -0.046

NDUFS1 isoform 2 (UniProt P28331)
inactive: [1] 0.005 | [2] -0.001 | [3] 0.013 | [4] -0.021 | [5] 0.009 | [6] 0.112 | [7] -0.002 | [8] -0.018 | [9] 0.003 | [10] 0.006

NUP133 (UniProt Q8WUM0)
inactive: [1] 0.023 | [2] -0.006 | [3] -0.026 | [4] 0.019 | [5] 0.056 | [6] -0.092 | [7] -0.039 | [8] 0.006 | [9] 0.005 | [10] -0.016

NCAPH (UniProt Q15003)
inactive: [1] -0.033 | [2] 0 | [3] -0.03 | [4] -0.017 | [5] -0.017 | [6] 0.005 | [7] 0.023 | [8] 0.013 | [9] 0.006 | [10] -0.017

MYCBP (UniProt Q99417)
inactive: [1] -0.034 | [2] 0.041 | [3] 0.019 | [4] 0.055 | [5] -0.011 | [6] -0.058 | [7] -0.011 | [8] -0.038 | [9] -0.02 | [10] 0.029
